PvdQ acylase = blocks Pseudomonas aeruginosa PvdQ acylase activity; purified PvdQ acylase, fluorescence plate reader; inhibition, % at 10 µM; 340,000 tested, 0.063% active; AID 488965; in the data active = inhibition above about 30%, passing the limit was not always enough; inconclusive = no clear call, values can overlap the other calls
ERAP1 inh = ERAP1 (human) enzyme inhibition; 340,000 tested, 0.15% active; recombinant ERAP1, Leu-AMC fluorescence, 60 min; Q9NZ08; inhibition, % at 10.7 µM; AID 652197;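 active = mean replicate inhibition of at least 30%, or all replicates individually reaching that 30% level; inactive = mean below 30% and not every replicate reaching it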
Target sequence (Q9NZ08 whole entry, looked up): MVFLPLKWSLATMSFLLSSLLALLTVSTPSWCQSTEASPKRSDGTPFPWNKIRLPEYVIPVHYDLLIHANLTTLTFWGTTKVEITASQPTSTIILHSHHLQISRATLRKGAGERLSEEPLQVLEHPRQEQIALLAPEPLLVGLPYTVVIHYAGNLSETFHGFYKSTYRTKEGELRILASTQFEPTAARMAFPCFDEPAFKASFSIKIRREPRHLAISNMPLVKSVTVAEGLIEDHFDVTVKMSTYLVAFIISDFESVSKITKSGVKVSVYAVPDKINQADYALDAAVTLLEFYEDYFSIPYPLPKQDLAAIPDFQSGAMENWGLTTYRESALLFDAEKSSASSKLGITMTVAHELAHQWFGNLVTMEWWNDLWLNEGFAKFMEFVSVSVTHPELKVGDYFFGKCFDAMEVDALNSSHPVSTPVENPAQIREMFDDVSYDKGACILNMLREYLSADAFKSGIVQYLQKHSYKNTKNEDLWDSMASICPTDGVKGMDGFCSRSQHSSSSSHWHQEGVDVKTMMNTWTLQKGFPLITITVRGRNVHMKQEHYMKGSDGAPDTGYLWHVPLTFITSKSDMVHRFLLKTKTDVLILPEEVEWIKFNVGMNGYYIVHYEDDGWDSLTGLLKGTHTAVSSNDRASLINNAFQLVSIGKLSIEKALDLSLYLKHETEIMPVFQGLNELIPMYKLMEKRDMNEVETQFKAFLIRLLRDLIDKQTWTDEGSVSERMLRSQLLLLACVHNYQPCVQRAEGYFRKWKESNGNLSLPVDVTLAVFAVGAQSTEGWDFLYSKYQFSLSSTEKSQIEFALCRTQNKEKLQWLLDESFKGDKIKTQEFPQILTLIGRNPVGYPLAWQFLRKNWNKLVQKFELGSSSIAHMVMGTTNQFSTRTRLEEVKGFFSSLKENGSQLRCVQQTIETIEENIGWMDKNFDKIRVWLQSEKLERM
rRNA inh HTS = inhibits bacterial ribosomal RNA function over humanized ribosomes; 350,000 tested, 1.6% active; GFP signal change (wild-type ribosome), % (no concentration beside the values); E. coli WT GFP vs humanized-ribosome RFP mutants, fluorescence, 24 h; stronger effect = lower value; DMSO median 0, no signal -100;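 active = significant combined selectivity score with lowered wild-type GFP, culture density cut under 30%, mutant RFP and density less affected; inactive = any of these conditions unmet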
F508del corr = CFTR F508del correction in bronchial cells | CFBE cells, YFP halide quenching; stimulated with forskolin plus potentiator P3; % fluorescence drop versus neutral controls | activity (quench increase), % at 7.58 µM | 350,000 tested, 0.36% active;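 active = mean added fluorescence quench of at least 8% versus neutral control, with both replicates also reaching 8%; inconclusive = only one of the mean or replicate conditions met; inactive = mean below 8% and not both replicates reaching 8%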;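 also: cells transiently co-express mutant CFTR-F508del with the halide-sensitive YFP; corrector assay measuring rescue of mutant channel to the surface after 24 h compound exposure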
ARNT-TACC3 inh = disruptors of human ARNT/TACC3 interaction | Q9Y6A5 | AlphaScreen His-ARNT PAS-B/GST-TACC3 binding, luminescence; TACC3 fragment carries E629A point mutation | inhibition, % at 9.99 µM | 390,000 tested, 0.66% active | AID 623870;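 active = mean inhibition of replicates at least 50% and at least half of replicates each reaching 50%; inconclusive = half or more replicates reach 50% but mean below 50%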
ARNT Alpha ctr-1 = counter-screen for ARNT/TACC3 inhibitors: AlphaScreen artifacts. shares compounds with ARNT-TACC3 inh. His-ARNT PASB-GST AlphaScreen artifact counter-screen, luminescence. AC50, µM (doses to about 68 µM). 1,200 tested, 50% active;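 active = every separate test run was called active for a drop in luminescence, with AC50 within twice the top valid dose, actives reach about 71 µM in these data; inconclusive = the separate test runs disagree in their calls; inactive = all runs inactive, including signal change in the wrong direction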
ARNT Alpha ctr-2 = produces AlphaScreen artifacts in ARNT-TACC3 counter-screen; Dual-tagged His-ARNT PASB-GST AlphaScreen artifact counter-screen; shares compounds with ARNT-TACC3 inh; AC50, µM; AID 720564; 45 tested, 70% active;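 active = luminescence drop, with half-maximal potency fitted within twice the sample's top valid dose, cut at about 70 µM in these data; inactive = the rest, including signal moving the wrong way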
AID977621 = wild-type E. coli growth inhibition versus H69 humanized strain – H69 mutant RFP, wild-type GFP, cherry-pick, dose response; shares compounds with rRNA inh HTS; activity change, negative = inhibition at 50 µM; 1,900 tested, under 10 active; fluorescence, 24 h;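 active = Wild-type ribosome reporter drop at least double the humanized mutant ribosome reporter drop, growth loss under a set limit; inconclusive = no clear call, values can overlap the other calls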;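 also: wild-type GFP and H69 mutant RFP strains grown together 50/50 in each well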
AID977628 = E. coli growth inhibition, wild-type GFP versus h24 humanized RFP strain, dose response, h24 mutant RFP vs wild-type GFP, cherry-pick | shares compounds with rRNA inh HTS | E. coli WT GFP strain growth, fluorescence, 24 h | activity change, negative = inhibition at 50 µM | 1,900 tested, under 10 active | AID 977628;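 active = compound lowering the normal-ribosome reporter at least twice as much as the humanized-ribosome reporter, growth loss under a set limit; inconclusive = no clear call, values can overlap the other calls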;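 also: wild-type GFP and h24 humanized RFP strains co-cultured 1 to 1 per well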
Of the large screens only hits and unclear results are named; the others gave an inactive call (follow-up assays come after a bar, where shown). Most compounds without a hit are left out; they make up all but 2.1% or so of the library.

CCOC(=O)c1cnc(Nc2nc3ccccc3o2)nc1CN1CCN(C)CC1	ARNT-TACC3 inh 55 (no result: ERAP1 inh, rRNA inh HTS, F508del corr) | ARNT Alpha ctr-1 41µM
O=C(COC(=O)CCSc1ccccc1)NCc1ccccc1	none
COCCCNC(=O)[C@@]1(CCS(=O)(=O)c2ccccc2)N=C(c2ccc(OCCCO)cc2)O[C@H]1c1ccccc1	none (no result: PvdQ acylase, rRNA inh HTS)
C[C@H](CO)N1C[C@H](C)[C@H](CN(C)C(=O)Nc2cccc3ccccc23)OCCCC[C@H](C)Oc2ccc(NC(=O)CCCN(C)C)cc2C1=O	ARNT-TACC3 inh 58.7 (no result: PvdQ acylase) | ARNT Alpha ctr-1 inactive
O=C(O)CC1(CC(=O)Nc2ccc3sccc3c2)CCCCC1	rRNA inh HTS -26 (no result: PvdQ acylase, ARNT-TACC3 inh) | AID977621 inactive | AID977628 inactive
Cc1onc(-c2c(Cl)cccc2Cl)c1C(=O)Nc1ccc(Cl)cn1	rRNA inh HTS -20 | AID977621 inactive | AID977628 inactive
COC(=O)c1ccc2[nH]c3c(c2c1)CC(C)CC3 (stereo not given)	ARNT-TACC3 inh 21 | ARNT Alpha ctr-1 inactive
CN1C(=O)c2cc(NC(=O)c3cccc(F)c3)ccc2OC[C@H]2O[C@@H](CC(=O)Nc3ccccc3)CC[C@H]21	none (no result: PvdQ acylase)
COc1ccc(/C=N/Nc2cc(N3CCOCC3)ncn2)c(OC)c1	none
O=C(CSc1nc2ccccc2c(=O)n1CC1CCCO1)NCC1CCCO1 (stereo not given)	none (no result: F508del corr)
C[C@@H]1CN([C@@H](C)CO)S(=O)(=O)c2ccc(C3=CCCCC3)cc2O[C@@H]1CN(C)C(=O)C1CCOCC1	none (no result: PvdQ acylase)
CC(C)c1cc(C(N)=O)c(NC(=O)C2CCC2)s1	rRNA inh HTS -24 | AID977621 inconclusive
Cc1ccc(C(=O)OCC(=O)c2c[nH]c3ccccc23)cc1NC(=O)c1ccco1	rRNA inh HTS -20.1 | AID977628 inconclusive
COc1ccc(-c2nc(NC(C)=O)sc2-c2ccccc2)cc1	rRNA inh HTS -17.8 | AID977621 inactive
O=C(C[C@H]1CC[C@H](NC(=O)Nc2ccc(F)cc2)[C@H](CO)O1)NCCN1CCCC1	none (no result: PvdQ acylase)
O=C(CSc1cccc2cccnc12)N1CCCC1	ARNT-TACC3 inh 87.3 (no result: ERAP1 inh, rRNA inh HTS, F508del corr) | ARNT Alpha ctr-1 10.2µM
Brc1ccc(OCc2nc(-c3ccccn3)n[nH]2)cc1	ARNT-TACC3 inh 57.6 (no result: ERAP1 inh, rRNA inh HTS, F508del corr) | ARNT Alpha ctr-1 22.5µM
O=C(C[C@H]1C[C@H]2c3cc(NS(=O)(=O)c4ccc(F)cc4)ccc3O[C@H]2[C@@H](CO)O1)NCCc1ccccc1	none (no result: PvdQ acylase)
CCCNC(=O)N1[C@@H]2Cn3c(ccc(-c4cccc(OC)c4)c3=O)[C@H]1[C@@H](C(=O)NC1CCC1)[C@@H]2CO	none (no result: PvdQ acylase, F508del corr)
CC1(c2ccc3ccccc3c2)NC(=O)N(CC(=O)N2CCN(c3ccccc3O)CC2)C1=O (stereo not given)	rRNA inh HTS -20 | AID977621 inactive | AID977628 inactive
Cc1cccc(S(=O)(=O)Nc2ccc(-c3cn4ccccc4n3)cc2)c1	rRNA inh HTS -32 | AID977621 inconclusive
Oc1ccccc1/C=N/Nc1nc2ccccc2o1	none
O=[N+]([O-])c1cccc2nc(-c3ccccc3)c(-c3ccccc3)nc12	none
CCOc1cccc(/C=N/NC(=O)c2cc(-c3cccn3C)n[nH]2)c1O	ARNT-TACC3 inh 51 | ARNT Alpha ctr-1 inactive
CC(C)CC#Cc1ccc2c(c1)O[C@H](CN(C)C(=O)Cc1ccncc1)[C@H](C)CN([C@@H](C)CO)S2(=O)=O	none (no result: PvdQ acylase)
COc1cc(C#N)ccc1OCC(=O)Nc1cccc(S(=O)(=O)N2CCCC2)c1	rRNA inh HTS -25.9 | AID977628 inactive
NS(=O)(=O)c1ccc(NC(=O)CCC(=O)O)cc1	rRNA inh HTS -11 (no result: PvdQ acylase, ARNT-TACC3 inh) | AID977621 inactive | AID977628 inconclusive
Cc1ccc(NC(=O)c2ccc(NCCCN3CCC(C)CC3)c([N+](=O)[O-])c2)c(C)c1	none
CCNC(=O)C[C@@H]1CC[C@@H](NS(=O)(=O)c2ccc(F)cc2)[C@H](CO)O1	none (no result: PvdQ acylase)
O=C(C[C@@H]1C=C[C@@H](NC(=O)Nc2ccc3c(c2)OCO3)[C@H](CO)O1)NCc1ccc(F)cc1	none (no result: PvdQ acylase)
C[C@@H]1CN([C@@H](C)CO)C(=O)c2cccc(NC(=O)c3ccncc3)c2O[C@H]1CN(C)S(=O)(=O)c1ccc(Cl)cc1	none (no result: PvdQ acylase)
Cc1ccc(-c2ccc3c(c2)O[C@@H](CN(C)Cc2cccc(C(=O)O)c2)[C@H](C)CN([C@@H](C)CO)S3(=O)=O)cc1	rRNA inh HTS -18.2 (no result: PvdQ acylase) | AID977628 inconclusive
CCCCN(CC)c1nc(N)c2c(N)nc(OCC)cc2c1C#N	ARNT-TACC3 inh 10 (no result: ERAP1 inh, rRNA inh HTS, F508del corr) | ARNT Alpha ctr-1 inactive
CC(=O)Nc1ccc2nc3ccccc3nc2c1	rRNA inh HTS -26.0, ARNT-TACC3 inh 32.1 | ARNT Alpha ctr-1 inactive | AID977621 inactive
Cc1noc(C)c1NC(=O)Nc1ccc2c(c1)C(=O)N([C@H](C)CO)C[C@@H](C)[C@H](CN(C)C(=O)Nc1c(C)noc1C)O2	none (no result: PvdQ acylase)
N/C(=N\OS(=O)(=O)c1ccc(Cl)cc1)c1ccccn1	ARNT-TACC3 inh 53 | ARNT Alpha ctr-1 inactive
CCC(=O)NC(c1ccc(C)cc1)c1ccc2cccnc2c1O (stereo not given)	F508del corr 11, ARNT-TACC3 inh 35 | ARNT Alpha ctr-1 28µM
O=C(CCC(=O)Nc1ccc(F)cc1)N/N=C/c1ccc(O)cc1O	none
O=C(Nc1nnc(-c2ccco2)o1)c1ccc(S(=O)(=O)N2CCCC2)cc1	none (no result: rRNA inh HTS)
COc1ccc(Br)cc1CNc1ccc(O)cc1	ARNT-TACC3 inh 13.6 (no result: ERAP1 inh, rRNA inh HTS, F508del corr) | ARNT Alpha ctr-1 52.8µM
CN(Cc1ccc(Cl)s1)C(=O)CNC(=O)CNC(=O)c1ccc(Cl)cc1Cl	rRNA inh HTS -27 | AID977628 inactive
O=C(CSc1ncccn1)N1CCCCCC1	none (no result: ARNT-TACC3 inh)
Cc1cc(NC(c2ccc(Cl)cc2)c2ccc3cccnc3c2O)no1 (stereo not given)	ARNT-TACC3 inh 55 (no result: ERAP1 inh, rRNA inh HTS, F508del corr) | ARNT Alpha ctr-1 10µM
CCCn1c(C(C)Nc2nc(-c3ccc(C)cc3)cs2)nc2ccccc21 (stereo not given)	rRNA inh HTS -15.5 (no result: ARNT-TACC3 inh) | AID977621 inactive | AID977628 inactive
CNC[C@@H]1Oc2c(NC(=O)C3CC3)cccc2C(=O)N([C@H](C)CO)C[C@@H]1C	none (no result: PvdQ acylase)
Nc1cc2cccnc2cc1Cl	ARNT-TACC3 inh 53 | ARNT Alpha ctr-1 inactive
O=C(C[C@H]1CC[C@H]2[C@@H](COC[C@@H](O)CN2CCc2ccccc2)O1)NCc1ccc(Oc2ccccc2)cc1	none (no result: PvdQ acylase)
Cc1c(C(=O)N(C)C)sc2nc(-c3ccccn3)[nH]c(=O)c12	ARNT-TACC3 inh 71.8 (no result: ERAP1 inh, rRNA inh HTS, F508del corr) | ARNT Alpha ctr-1 23µM | ARNT Alpha ctr-2 15.3

From PubChem BioAssay
